# Screening data deposited in PubChem by several laboratories.
# CHT allo act: allosterically activates the human high affinity choline transporter; Q9GZV3; CHT-expressing cells, membrane potential dye, choline EC20; hits give high values; LV-AA mutant CHT in HEK293 cells; B-score at 10 µM; 310,000 tested, 0.49% active; AID 488977;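 active means initial fluorescence not abnormally high and integrated response B-score, plate-corrected, over 3 SD above library mean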
# Target sequence (Q9GZV3 whole entry, looked up): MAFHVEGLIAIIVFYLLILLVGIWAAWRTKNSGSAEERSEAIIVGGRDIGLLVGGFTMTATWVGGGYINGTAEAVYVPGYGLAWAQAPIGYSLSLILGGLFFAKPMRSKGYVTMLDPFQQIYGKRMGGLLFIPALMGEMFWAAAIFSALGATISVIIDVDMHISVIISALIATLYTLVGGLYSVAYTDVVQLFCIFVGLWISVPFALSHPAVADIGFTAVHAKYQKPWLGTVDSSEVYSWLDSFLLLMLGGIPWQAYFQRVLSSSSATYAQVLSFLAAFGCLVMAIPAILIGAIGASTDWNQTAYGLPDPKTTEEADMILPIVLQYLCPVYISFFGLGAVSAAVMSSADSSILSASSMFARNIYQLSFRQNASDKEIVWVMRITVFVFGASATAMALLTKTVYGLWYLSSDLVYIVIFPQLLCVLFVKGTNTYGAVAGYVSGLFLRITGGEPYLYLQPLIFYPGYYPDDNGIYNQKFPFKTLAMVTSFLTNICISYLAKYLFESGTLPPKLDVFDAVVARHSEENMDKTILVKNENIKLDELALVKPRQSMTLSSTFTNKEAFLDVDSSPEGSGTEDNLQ
# CHT block: inhibits the human high affinity choline transporter. CHT-expressing cells, membrane potential dye, choline response; hits give low values. B-score at 10 µM. AID 488975. 310,000 tested, 0.86% active;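 active means B-score over 3 SD under the library average, and starting fluorescence ratio not unusually high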;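 further: choline stimulus applied at its EC90 after an EC20 pre-addition; B-score computed on integrated fluorescence ratio after choline addition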
# EP2 mod: EP2 receptor (human) modulation; P43116; EP2-expressing cells, cAMP HTRF FRET, PGE2 co-stimulation; induction, % at 25 µM; 260,000 tested, 0.83% active;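 active means compounds whose cAMP rise, as percent of the full-agonist control response, exceeds 60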;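 further: rat C6 glioma line stably carrying human EP2 under a CMV promoter; the protocol text gives 20 µM as final concentration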
# PGE2 EP2 inh: blocks the human prostaglandin E2 receptor EP2. P43116. C6 glioma cells expressing human EP2, cAMP TR-FRET; cells stimulated with saturating PGE2. inhibition, % at 25 µM. 260,000 tested, 0.52% active. AID 1422;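 active means percent inhibition above 40 after rounding to a whole number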;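 further: rat C6 glioma host cells with rolipram phosphodiesterase inhibitor present; the protocol text gives 20 µM as final concentration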
# EP2 confirm: human EP2 receptor cAMP induction, negative in counter-screens; C6 glioma EP2 cells, cAMP HTRF induction; plus low (about EC15) PGE2 agonist; 1,300 tested, 47% active; AID 1080; shares compounds with EP2 mod; calls only at 20 µM (by protocol);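 active means cAMP induction above 50% in the main assay while under 30% in all four parallel counter assays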;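 further: rat C6 glioma cells stably expressing human EP2 receptor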
# Hits are given with their value; i = inactive; nt = no result given; + = active, no number; ! = repeats disagree. Compounds with a hit are over-represented: about 2% of the library has one in this group of screens.
SMILES,CHT allo act,CHT block,EP2 mod,PGE2 EP2 inh,EP2 confirm
CCOCCCN(C)C1CCN(C(=O)c2oc3ccccc3c2NC(=O)c2ccc([N+](=O)[O-])cc2)CC1,i,i,nt,nt,nt
C/C(=N\N(Cc1ccccc1)c1ccccc1)c1ccncc1,i,i,75.1,i,+
O=C(CSc1ncnc2c1oc1ccccc12)Nc1ccccc1C(F)(F)F,i,i,79.2,i,i
O=C(c1ccc(Cl)cc1)c1oc2ccccc2c1CS(=O)c1ccccc1 (stereo unspecified),i,i,71.2,i,+
Cc1cc(NC(=O)CS(=O)(=O)c2ccccc2)no1,nt,nt,i,i,nt
CCCOc1ccc(C2C3=C(CC(C)(C)CC3=O)NC3=C2C(=O)CC(C)(C)C3)cc1OC,nt,nt,i,i,nt
C=CCn1c(SCC(=O)N2CCCCCC2)nc2ccccc2c1=O,i,i,nt,nt,nt
CCOC(=O)c1sc(NC(=O)CSc2nc3ccc(OC)cc3cc2C#N)nc1C,nt,nt,i,i,nt
CC1=C(C(=O)OCc2ccccc2)C(c2ccc(Cl)cc2Cl)NC(=O)N1CCCCCC(=O)O (stereo unspecified),i,i,66.0,i,i
Cc1cc(C)n2nc(CC(=O)N3CCC(O)(c4ncccc4C)CC3)nc2n1,nt,nt,i,nt,nt
CC(CCC(=O)O)[C@H]1CCC2C3CC[C@@H]4C[C@H](O)CC[C@]4(C)C3CC[C@@]21C (stereo partly specified),nt,nt,i,i,nt
CCCn1c(=O)[nH]c(=O)c2c1nc(-c1ccccc1OC(F)F)n2CCOC,i,i,84,i,i
CCN(CC)S(=O)(=O)c1ccc(C)c2nsnc12,nt,nt,i,i,nt
COc1ccc(-c2c3c([nH]c(=S)c2C#N)CCC3)cc1,nt,nt,76.8,i,i
COc1cc(C(N)=O)cc(Br)c1OCc1ccccc1,i,i,i,i,nt
Cc1ccc(C(c2nnnn2Cc2cccs2)N2CCN(C3CCCC3)CC2)cc1 (stereo unspecified),nt,nt,i,i,nt
Cn1c(=O)c(Cc2ccccc2)c(O)c2ccccc21,i,i,i,i,nt
CCCc1cc(-c2n[nH]c(=S)n2C(C)c2ccccc2)cs1 (stereo unspecified),i,i,68.1,i,+
CCOC(=O)c1ccc(CN(Cc2ccc(C)cc2)S(=O)(=O)c2cccc([N+](=O)[O-])c2)cc1,i,i,65.0,i,i
CC1CN(c2nc3ccccc3cc2-c2ccccc2)CC(C)O1 (stereo unspecified),i,i,67.3,i,+
Cc1ccc(CSc2nc3ccccc3cc2C=O)cc1,i,i,70.7,i,i
O=c1[nH]c(=O)n(Cc2ccco2)c2c1C(C(F)(F)F)(C(F)(F)F)N=C(CCc1ccccc1)N2,i,i,i,i,nt
Cn1c(=O)c(NC2CCCCC2)c2c3c(cccc31)C(=O)c1ccccc1-2,nt,nt,65.3,i,+
Cc1cccc(NC(=O)c2ccccn2)c1C,i,i,i,i,nt
CCc1cc2c(C)cc(C)cc2nc1SCC(=O)Nc1nccs1,nt,nt,i,i,nt
SMILES,CHT allo act,CHT block,EP2 mod,PGE2 EP2 inh,EP2 confirm
O=C(Nc1ccncc1)c1cc(-c2ccccn2)nc2ccccc12,i,i,i,i,nt
CCOc1ccc2[nH]c(=O)c(CN(Cc3nnnn3CCOC)CC3CCCO3)cc2c1 (stereo unspecified),nt,nt,i,i,nt
Cc1nc2ccc([N+](=O)[O-])cc2[nH]1,i,i,i,i,nt
O=C(C(c1ccccc1)c1ccccc1)N1CCCc2ccccc21,i,i,78.1,i,+
CC1CCCCN1CCCNC(=O)C1CCCN(c2ncnc3c2nc2n3CCCCC2)C1 (stereo unspecified),i,i,nt,nt,nt
c1ccc(Cn2c(-c3ccccc3)nc3nc4ccccc4nc32)cc1,i,i,67,i,+
COCCNc1c(-c2ccccc2OCc2ccccn2)nc2cnccn12,nt,nt,i,nt,nt
COc1ccc(CN(CCN(C)C)Cc2cccs2)cc1,nt,nt,i,i,nt
Cc1cc(NC(=O)Cn2nnc3sc4c(c3c2=O)CCC(C(C)(C)C)C4)no1 (stereo unspecified),i,i,i,i,i
Cc1cc(C)c2nc(N3CCCN(C(=O)c4ccco4)CC3)c(C#N)cc2c1,i,i,69.9,i,+
CCOC(=O)CCCCCCCCCCCCC1C=CCC1 (stereo unspecified),nt,nt,i,i,+
Cn1c2ccccc2n2c(=O)c(=O)n(Cc3ccc(C#N)cc3)nc12,nt,nt,i,i,nt
CCOc1nc(C)cc(C)c1S(=O)(=O)c1ccc(Cl)cc1,i,i,80.8,i,+
CCCOP(=O)(OCCC)C(Nc1cccc(C(F)(F)F)c1)c1ccc(C)cc1 (stereo unspecified),i,i,68.1,i,i
CCOC(=O)C1CCN(S(=O)(=O)c2ccc(S(=O)(=O)N3CCC(C)CC3)cc2)CC1,nt,nt,i,i,nt
O=C(NNc1ccc([N+](=O)[O-])cc1[N+](=O)[O-])C1C2CCCCC21 (stereo unspecified),i,i,65.2,i,+
CC(C)OC(=O)c1c(NC(=O)CCn2nnc3ccccc32)sc2c1CCCC2,i,i,i,i,i
C=CCSc1nccc(-c2cc(Cl)sc2Cl)n1,i,i,66.8,i,i
CC(C)(C)NC(=O)CSc1nc(Cc2ccccc2)nc2ccccc12,i,i,nt,nt,nt
Cc1ccccc1NC(=O)/C(=C/c1ccccc1)c1ccccc1,i,i,67.5,i,+
CC1=CC(C)(C)N(S(=O)(=O)c2ccc(C)cc2)c2cc(C)ccc21,i,i,69.5,i,+
CCc1nc(N2CCC(C)CC2)c2oc3ccccc3c2n1,i,i,70.0,i,i
COc1c(Cl)cc(Cl)cc1C(=O)n1nc(C)cc1C,i,i,74,i,i
O=c1c2oc3ccccc3c2[nH]c(=S)n1-c1ccccc1,i,i,70.7,i,i
CCCn1c(-c2cccs2)nc2c1c(=O)[nH]c(=O)n2Cc1ccccc1,i,i,72,i,+
SMILES,CHT allo act,CHT block,EP2 mod,PGE2 EP2 inh,EP2 confirm
CCN1/C(=C/c2ccc3cc(OC)ccc3[n+]2CC)Sc2cc(NC(C)=O)ccc21,nt,nt,i,i,nt
Cc1ccccc1-n1c(=O)[nH]c(=O)c2c(N)c(C(=O)c3ccc(Cl)cc3)sc21,i,i,65.9,i,i
CCCn1c(SCC(=O)Nc2ccccc2Br)nc2c1c(=O)n(C)c(=O)n2C,nt,nt,i,i,nt
CC(C)C1CCC(C(=O)N[C@@H](Cc2ccccc2)C(=O)O)CC1 (stereo partly specified),nt,nt,i,i,nt
N#CCSc1nc2ccccc2c(=O)n1C1CCCCC1,i,i,70.7,i,+
Cc1ccccc1OCC(=O)Nc1ccc(S(=O)(=O)Nc2ccccn2)cc1,i,i,i,i,nt
CC(C)Cc1nc(SCc2cccnc2)c2c(=O)n(C)c(=O)n(C)c2n1,i,i,63,i,i
S=c1[nH]nc(-c2ccco2)n1/N=C/c1ccc(Cl)cc1Cl,i,i,78.4,i,+
O=C(NCc1ccco1)C(c1cccs1)N(C(=O)Cc1cccs1)c1ccccc1 (stereo unspecified),i,i,83.4,i,i
O=C(Nc1cccc(Cl)c1N1CCCC1)c1ccc(Br)o1,i,i,69.1,i,+
CCOC(=O)c1[nH]c2ccc(OC)cc2c1NS(=O)(=O)c1ccc(Cl)s1,i,i,95.6,i,+
